Results taken from the supplement of paper PMC8728848.
The full list was thinned out, with the strongest signals kept by preference.

Experiments:
Assay in all cases: glycan array binding signal (z-score within array); higher = stronger binding
Details in all cases: glycan notation: IUPAC condensed, linker removed
Fuc(a1-2)Gal = target: Fuc(a1-2)Gal
In short: (§1)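 The Consortium for Functional Glycomics database supplied 3228 glycan arrays, of which those lacking an available protein sequence were dropped. The binding signal, a within-array Z-score, was averaged across arrays of the same protein sequence and across linkers. Negative scores can be read as non-binding.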

[1] = target: Fuc(a1-2)Gal(b1-3)GlcNAc(b1-3)GalNAc
In short: as §1

[2] = target: Fuc(a1-2)Gal(b1-4)GlcNAc(b1-3)[Fuc(a1-3)[Gal(b1-4)]GlcNAc(b1-6)]Gal(b1-4)Glc
In short: as §1

[3] = target: Fuc(a1-2)[Gal(a1-3)]Gal(b1-4)Glc
In short: as §1

[4] = target: Fuc(a1-2)[GalNAc(a1-3)]Gal
In short: as §1

[5] = target: Fuc(a1-2)[GalNAc(a1-3)]Gal(b1-3)GlcNAc(b1-2)Man(a1-3)[Fuc(a1-2)[GalNAc(a1-3)]Gal(b1-3)GlcNAc(b1-2)Man(a1-6)]Man(b1-4)GlcNAc(b1-4)[Fuc(a1-6)]GlcNAc
In short: as §1

[6] = target: Fuc(a1-2)[GalNAc(a1-3)]Gal(b1-4)GlcNAc(b1-2)Man(a1-3)[Fuc(a1-2)[GalNAc(a1-3)]Gal(b1-4)GlcNAc(b1-2)Man(a1-6)]Man(b1-4)GlcNAc(b1-4)[Fuc(a1-6)]GlcNAc
In short: as §1

[7] = target: Fuc(a1-2)[GalNAc(a1-3)]Gal(b1-4)[Fuc(a1-3)]GlcNAc
In short: as §1

[8] = target: Fuc(a1-2)[GalNAc(a1-3)]Gal(b1-4)[Fuc(a1-3)]GlcNAc(b1-3)GalNAc
In short: as §1

[9] = target: Fuc(a1-3)[GalNAc(b1-4)]GlcNAc
In short: as §1

[10] = target: Gal(a1-3)Gal(b1-3)GlcNAc(b1-2)Man
In short: as §1

[11] = target: Gal(a1-3)Gal(b1-3)GlcNAc(b1-6)GalNAc
In short: as §1

[12] = target: Gal(a1-3)Gal(b1-4)[Fuc(a1-3)]GlcNAc
In short: as §1

Gal(a1-3)GalNAc = target: Gal(a1-3)GalNAc
In short: as §1

[13] = target: Gal(a1-3)[Gal(a1-4)]Gal(b1-4)GlcNAc
In short: as §1

Gal(a1-4)Gal(b1-4)Glc = target: Gal(a1-4)Gal(b1-4)Glc
In short: as §1

[14] = target: Gal(b1-3)GalNAc(a1-3)[Fuc(a1-2)]Gal(b1-4)Glc
In short: as §1

[15] = target: Gal(b1-3)GalNAc(b1-4)Gal(b1-4)Glc
In short: as §1

[16] = target: Gal(b1-3)GlcNAc(b1-3)Gal(b1-3)GlcNAc
In short: as §1

[17] = target: Gal(b1-3)GlcNAc(b1-3)Gal(b1-4)GlcNAc(b1-3)Gal(b1-4)GlcNAc(b1-2)[Gal(b1-3)GlcNAc(b1-3)Gal(b1-4)GlcNAc(b1-3)Gal(b1-4)GlcNAc(b1-6)]Man(a1-6)[Gal(b1-3)GlcNAc(b1-3)Gal(b1-4)GlcNAc(b1-3)Gal(b1-4)GlcNAc(b1-2)Man(a1-3)]Man(b1-4)GlcNAc(b1-4)[Fuc(a1-6)]GlcNAc
In short: as §1

[18] = target: Gal(b1-3)GlcNAc(b1-6)Gal(b1-4)GlcNAc
In short: as §1

Gal(b1-4)Glc6S = target: Gal(b1-4)Glc6S
In short: as §1

[19] = target: Gal(b1-4)GlcNAc(b1-2)Man(a1-3)[Gal(b1-4)GlcNAc(b1-2)Man(a1-6)][Gal(b1-4)GlcNAc(b1-4)]Man(b1-4)GlcNAc(b1-4)[Fuc(a1-6)]GlcNAc
In short: as §1

[20] = target: Gal(b1-4)GlcNAc(b1-6)Gal(b1-4)GlcNAc
In short: as §1

[21] = target: Gal3S(b1-4)[Fuc(a1-3)]Glc6S
In short: as §1

Gal6P(b1-4)GlcNAc = target: Gal6P(b1-4)GlcNAc
In short: as §1

Gal6S(b1-3)GlcNAc = target: Gal6S(b1-3)GlcNAc
In short: as §1

Gal6S(b1-4)Glc = target: Gal6S(b1-4)Glc
In short: as §1

GalNAc(a1-3)GalNAc = target: GalNAc(a1-3)GalNAc
In short: as §1

[22] = target: GalNAc(b1-3)Gal(a1-4)Gal(b1-4)GlcNAc
In short: as §1

B1: AT3G09350(27) (Arabidopsis thaliana), Q84J81 (protein)
chain: MAKDGPNWDGLLKWSLSHADGTRPTRQLSEEDRKWFMEAMQSQTVDVVKRMKEITLVMQTPEQVLVEHGVTPEDIQDLLDELQEHVESIDMANDLHSIGGLVPLLSFLKNSHANIRAKAADVVSTIVQNNPRSQELVMETNALESLLSNFTSDTDIHARTQALGAISSLIRHNKPGVTAFKLANGYAGLRDALASDSVRFQRKALNLLQYLLQEDDSDRSIATGLGFPRVMMHLASSDDAEIREAALRGLLELSREKNDGSSSIDKSDEKLRQLLEERIKGITLMSQEDLETVKEERQLVDLLWSICYNEPSSLREKGLVVLPGEDALPPDVASKLFEPPLRASAANRNATEKKDEPMKLLGP
Fuc(a1-2)Gal
  glycan array binding signal (z-score): -0.113
[1]
  glycan array binding signal (z-score): 0.676
[2]
  glycan array binding signal (z-score): -0.595
[3]
  glycan array binding signal (z-score): 2.16
[4]
  glycan array binding signal (z-score): -0.506
[5]
  glycan array binding signal (z-score): -0.677
[6]
  glycan array binding signal (z-score): 0.007
[7]
  glycan array binding signal (z-score): 0.498
[8]
  glycan array binding signal (z-score): 5.85
[9]
  glycan array binding signal (z-score): 3.56
[10]
  glycan array binding signal (z-score): 0.248
[11]
  glycan array binding signal (z-score): -0.449
[12]
  glycan array binding signal (z-score): -0.122
Gal(a1-3)GalNAc
  glycan array binding signal (z-score): 2.5
[13]
  glycan array binding signal (z-score): 8.94
Gal(a1-4)Gal(b1-4)Glc
  glycan array binding signal (z-score): 2.11
[14]
  glycan array binding signal (z-score): -0.346
[15]
  glycan array binding signal (z-score): 1.91
[16]
  glycan array binding signal (z-score): -0.089
[17]
  glycan array binding signal (z-score): -0.059
[18]
  glycan array binding signal (z-score): 3.05
Gal(b1-4)Glc6S
  glycan array binding signal (z-score): 0.57
[19]
  glycan array binding signal (z-score): -0.391
[20]
  glycan array binding signal (z-score): 3.1
[21]
  glycan array binding signal (z-score): -0.174
Gal6P(b1-4)GlcNAc
  glycan array binding signal (z-score): -0.424
Gal6S(b1-3)GlcNAc
  glycan array binding signal (z-score): -0.146
Gal6S(b1-4)Glc
  glycan array binding signal (z-score): -0.106
GalNAc(a1-3)GalNAc
  glycan array binding signal (z-score): -0.182
[22]
  glycan array binding signal (z-score): 4.3
